In the supplement of paper PMC3334620:
In all, about 33,000 sequences were measured (“E-score (-0.5 to 0.5)”: median about -0.011, highest 2% from about 0.28 on). Shown is part of a subset that was picked to be rich in the highest values.

target: T1, Gcr1 (UniProt P07261); assay: PBM E-score (8-mer binding enrichment) (E-score (-0.5 to 0.5)); higher = stronger / more preferred TF binding; settings: protein concentration: 100 nM; construct: GST-full length
T1 sequence: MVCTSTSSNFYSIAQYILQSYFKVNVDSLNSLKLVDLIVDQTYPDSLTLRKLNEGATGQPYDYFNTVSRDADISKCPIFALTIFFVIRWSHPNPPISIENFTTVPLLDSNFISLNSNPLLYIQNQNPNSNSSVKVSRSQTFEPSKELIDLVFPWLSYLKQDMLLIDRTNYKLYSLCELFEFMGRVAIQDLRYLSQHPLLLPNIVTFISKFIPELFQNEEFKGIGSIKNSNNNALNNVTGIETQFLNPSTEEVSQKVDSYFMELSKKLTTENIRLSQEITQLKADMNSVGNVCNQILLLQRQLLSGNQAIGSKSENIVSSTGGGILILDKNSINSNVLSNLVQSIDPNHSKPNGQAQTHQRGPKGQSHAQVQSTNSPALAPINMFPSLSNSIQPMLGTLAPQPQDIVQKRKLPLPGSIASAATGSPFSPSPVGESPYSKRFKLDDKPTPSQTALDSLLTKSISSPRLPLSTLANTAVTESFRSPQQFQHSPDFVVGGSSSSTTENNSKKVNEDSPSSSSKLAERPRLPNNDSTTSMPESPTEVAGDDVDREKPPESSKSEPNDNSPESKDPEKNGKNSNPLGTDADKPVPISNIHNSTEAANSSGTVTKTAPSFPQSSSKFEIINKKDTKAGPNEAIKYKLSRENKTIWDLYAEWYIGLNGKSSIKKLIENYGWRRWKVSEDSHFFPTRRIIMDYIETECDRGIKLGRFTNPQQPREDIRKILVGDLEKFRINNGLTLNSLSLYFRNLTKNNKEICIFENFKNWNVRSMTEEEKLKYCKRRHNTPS
Procedure: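 Universal 'all 10-mer' protein binding microarrays (Agilent AMADID 015681) probed with GST-tagged S. cerevisiae TFs (full-length or DBD) made by in vitro transcription/translation (PURExpress), about 100-200 nM. Bound TF was detected with fluorescent anti-GST. Each ungapped 8-mer (which stands for itself and its reverse complement) is scored by the PBM enrichment score (E-score), a modified Wilcoxon-Mann-Whitney statistic from -0.5 to +0.5, computed with the Universal PBM Analysis Suite. Scale: above 0.35 generally sequence-specific binding.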

Sequence	PBM E-score
CTGATGCC	-0.0173
AAGTGGAG	0.141
AAAAGTAA	0.157
AATCTGGA	0.257
AGCACCCC	0.131
AGGAATCG	0.294
CGCAGGCG	0.00025
AAAAAGCT	-0.183
TGGATAAA	0.11
GACGCTGA	0.301
CGGGATAC	0.304
CAGGAAGG	0.184
GGTCTGGA	0.0233
AGATCCCA	0.265
ATCCGCTC	0.0142
CGGATCCG	0.212
AAATCCCA	0.107
CAGATACA	0.0958
ACTACTCG	0.0127
GGATCAAC	-0.00409
GAGTCCAC	0.257
ACCAATAA	0.0976
CAGCTTCG	0.328
CGACCCCC	-0.203
AGCATCAA	0.0409

Sequence	PBM E-score
GCGGCCCC	0.19
AGGCGTCA	-0.194
ATTTGGAC	0.166
GCGGTTCC	0.314
ATGTGAAA	-0.0826
GACTTCCC	0.127
GCGCATAC	0.0321
GCCGTCCC	-0.0711
CATCCAGA	0.268
CGACGCCC	0.287
GTATCGCA	-0.00444
AACTGGAG	0.115
AGCTTCAT	0.0447
CCGTCCCC	0.00017
ATAAGAAG	0.381
AGGGATTC	0.276
AAAACGCT	-0.0686
ATTTCGGG	0.0915
AAATTGGG	0.295
AACTACTA	0.288
ATAGTGTG	0.106
GAGAAGCC	0.395
CCGGCACC	0.28
AGATCCAA	0.186
CTAGTGTA	0.127

Sequence	PBM E-score
GTTCCAAC	0.0801
GCTACTCC	0.0342
CAAATTGG	0.213
AAAAAAGT	0.135
AGCTTCCA	0.458
CCTGTGAG	-0.218
GGAACGGA	-0.0468
CAGTCCCA	0.0489
GGCGGGGA	0.304
ATTTAGGA	0.286
AAAAGAAG	0.309
ATTTGGAA	0.373
CGGGTCTA	0.0247
GCAGGTAA	0.0517
CAAAGTGG	0.00098
TGAGGGAA	-0.101
GACACCCC	-0.0371
CTAGGAAC	0.149
AAGGAACT	0.0335
TATTAAAA	0.243
AAGGTGTC	0.0915
ATAAGCTG	0.15
GGGGAACC	0.161
TATGAAGA	0.0942
CGGCTCCC	0.34

Sequence	PBM E-score
TAAGAAGA	0.243
GTCCTAAA	0.21
CAACGCAC	-0.152
GCTCGCGA	0.0716
CGGAGCCG	0.0209
CTCTTCAA	0.00436
CAGGAACA	-0.125
GGAGCCCA	0.349
AAGTGGTC	0.0307
AATTCCAT	0.191
AGACGCAT	0.231
ACATCGAC	-0.154
CCACTAAC	0.21
AGTGCTCC	-0.116
CAATCTGG	-0.0284
CCACAAAG	0.16
CGCTGCTA	0.155
TAGCTGCA	-0.0344
CGGTATCC	0.282
AATTTTGG	0.287
CCGACATA	0.0516
GGGGACCC	0.291
AGTCTTCG	-0.124
ATTCCAAA	0.307
ACGCAGCT	0.308

Sequence	PBM E-score
AGGGAGCC	0.296
ATATGCAT	-0.0625
ACTACCCA	-0.135
AGCACTAA	-0.0258
AGATCTGG	0.00449
TGGATCCA	0.317
CGCTAGGC	-0.216
AACTAGTT	0.0246
GCTATTGA	-0.21
CCTCGGTC	-0.223
GCGTATAC	0.156
AAGAACCT	0.2
GATCACCA	-0.0057
AAGGCGCC	0.258
GGACGCTA	0.363
ACCTGTAT	0.322
ACTGGGTC	-0.0289
GAATTTCC	0.082
CACGCTGC	0.236
GGCATTTA	-0.124
CGCCTGCA	-0.117
ATTTGGGA	0.301
AGTGGATG	0.394
CGGATCCC	0.341
GAGAGGAA	0.128

Sequence	PBM E-score
CTTCAGCA	-0.0569
CGGATGCA	0.0929
ATTTCGGC	0.141
GCAGCAGA	-0.135
GCCAGAAA	0.236
AACACCCA	-0.0911
GGACAACA	-0.253
GACAAACA	-0.0622
ATAAGAAC	0.269
CGTGGTGA	-0.09
GCGGAACA	-0.172
GAACTGGA	0.303
AGGGCGCA	-0.0301
CCGCTTCA	-0.0817
ACAAGATA	0.102
AGTCTACG	-0.0187
AAGCAAAA	-0.075
ATTGAAGA	0.0516
CAAGCCAC	-0.124
CGATCCAA	0.0146
GAAGCAGC	0.24
GAATGCTA	-0.121
CACGCTGA	-0.0481
ATAGACGC	0.377
CATACTTA	0.0988

Sequence	PBM E-score
CAGGACGC	0.412
CGGCTGCC	0.376
CTGGAACC	0.375
CGCGTCTA	0.137
GACCTAGC	-0.152
GGAGTACC	-0.0959
ACCTGTAA	-0.0579
GAGCATAC	-0.155
CGACTGGC	-0.241
ACAGGAAT	0.307
AGGAATGG	0.0654
ATCCAATC	0.13
ATGGAACA	-0.0319
AATGGACG	0.143
CTCGGCGC	0.159
AACTAAAT	0.123
GATCTGAA	-0.0028
CTGGAATA	0.259
ACTTGCAC	-0.126
ATTAAAAC	0.113
GTTCTCCA	-0.137
AAGTTCGA	0.0312
